# Measured values taken from the supplement of paper PMC4166925.
# ± gives the standard deviation of the averaged measurements. The full ranking holds about 33,000 sequences; the median of “E-score (dimensionless, -0.5 to 0.5)” is about -0.046, and the highest 2% start at about 0.36. Only a selection was taken, and the highest values are over-represented in it overall.
# System: T1, SpTbr T-box DNA-binding domain (GST fusion)
# T1 sequence: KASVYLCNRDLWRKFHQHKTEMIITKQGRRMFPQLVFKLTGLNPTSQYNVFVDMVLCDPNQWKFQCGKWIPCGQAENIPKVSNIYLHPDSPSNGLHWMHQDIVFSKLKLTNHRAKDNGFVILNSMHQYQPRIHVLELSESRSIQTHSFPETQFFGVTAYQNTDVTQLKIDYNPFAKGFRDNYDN
# Assay: PBM E-score of 8-mer (E-score (dimensionless, -0.5 to 0.5)); Tbr is Tbrain of the sea star Patiria miniata (Pm) or the sea urchin Strongylocentrotus purpuratus (Sp); higher = stronger binding preference
# Settings: the construct has about 5 more residues each side
# Description: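 Universal protein-binding microarray (Agilent AMADID 016060, 60-bp probes with a 35-bp variable region) incubated with 200 nM GST-fused Strongylocentrotus purpuratus Tbr T-box DNA-binding domain (residues 362-554) in PBS pH 7.5. Scored for every ungapped 8-mer (given with its reverse complement) as E-score (range -0.5 to 0.5; >0.45 counts as bound) and Z-score of median probe intensity. Two replicate arrays (datasets 1 and 2).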
# 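Further: protein at 200 nM in PBS on universal double-stranded arrays.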
row,Sequence,PBM E-score of 8-mer
1,CTCGAGAC,-0.0685 ± 0.051
2,AACACCCG,0.404 ± 0.01
3,CCTGGAGC,-0.16 ± 0.026
4,AGTAACAC,0.3552 ± 0.0029
5,ATCCTGTG,0.00404 ± 0.015
6,GGGGTGTA,0.167 ± 0.062
7,CGCTGTAC,-0.164 ± 0.046
8,CTGTTAGA,0.11 ± 0.12
9,AAGAATGT,-0.0437 ± 0.045
10,GTTGTCTA,-0.123 ± 0.027
11,GCAATACA,-0.0823 ± 0.031
12,CGTTAGGA,-0.0398 ± 0.0099
13,CACCTACG,0.373 ± 0.0055
14,AACCTTAC,0.0738 ± 0.012
15,TGTGTCAA,0.398 ± 0.011
16,CCATGGAG,-0.231 ± 0.015
17,CACCTTCG,0.396 ± 0.017
18,AGGTGATG,0.3942 ± 0.0033
19,AGAGTTTC,-0.243 ± 0.052
20,CAAGGTTC,0.047 ± 0.016
21,AGTTAACA,0.334 ± 0.023
22,AACTAATG,-0.0496 ± 0.012
23,AGTGTTGG,0.3684 ± 7.1e-06
24,AGGGTGAG,0.216 ± 0.048
25,CCGATAGG,0.00486 ± 0.048

row,Sequence,PBM E-score of 8-mer
1,ACAGTGTG,0.338 ± 0.011
2,CACCGCCG,0.151 ± 0.1
3,CCAAAGGA,-0.262 ± 0.032
4,CAAAAAGC,0.0694 ± 0.065
5,CTGACAAA,0.0345 ± 0.084
6,AAGTGTTA,0.451 ± 0.00073
7,CGTGCACG,0.00996 ± 0.044
8,TCCATCGA,-0.0839 ± 0.076
9,AGGTGATA,0.428 ± 0.015
10,GAGTTAGC,0.0856 ± 0.074
11,CTTTCGCC,-0.043 ± 0.078
12,AACCTGCC,-0.0535 ± 0.017
13,TACCCGGA,-0.128 ± 0.15
14,CACTTCAC,0.39 ± 0.0097
15,CCTTGGAG,-0.1541 ± 0.00054
16,GAGGTGAA,0.198 ± 0.0028
17,CGGCGTCA,0.223 ± 0.02
18,AGATGTTG,0.0448 ± 0.039
19,CAGACTCA,-0.0949 ± 0.051
20,GTGTGGGA,0.387 ± 0.038
21,AGCACCGA,-0.094 ± 0.013
22,CCGACACC,0.438 ± 0.0068
23,AATGTTAA,-0.0502 ± 0.052
24,TCACCTCA,0.387 ± 0.0086
25,CTCTGGGA,0.00265 ± 0.049

row,Sequence,PBM E-score of 8-mer
1,AACCCCTG,-0.108 ± 0.043
2,CACAACAA,0.285 ± 0.028
3,AATCACAA,0.212 ± 0.018
4,GCGCGCGA,0.316 ± 0.041
5,AGCTAACA,0.233 ± 0.022
6,GGTTAACA,0.287 ± 0.012
7,CACACCAC,0.394 ± 0.015
8,GGTGCTAA,0.4658 ± 0.00059
9,CATGAATC,0.0324 ± 0.072
10,AAAGGCTC,-0.214 ± 0.06
11,AGGCGACG,0.301 ± 0.066
12,AGTTGCGC,0.13 ± 0.063
13,TACACCTA,0.377 ± 0.0086
14,ATTTGGCG,0.118 ± 0.03
15,GAGCAGTA,-0.00784 ± 0.039
16,CGCGCGAA,0.408 ± 0.013
17,CGGCCAAA,-0.0415 ± 0.0054
18,CTCCACAC,0.37 ± 0.0083
19,GCCTCCGA,-0.0614 ± 0.071
20,GGTCTACA,-0.0571 ± 0.025
21,ACTGCTGC,-0.0667 ± 0.011
22,CGATGACG,0.0899 ± 0.049
23,GCGCACCA,0.00307 ± 0.052
24,ACACACCC,0.33 ± 0.0064
25,CGCCACAA,0.0762 ± 0.081

row,Sequence,PBM E-score of 8-mer
1,ACTGTCAT,0.196 ± 0.032
2,ATCCCAGA,-0.0492 ± 0.043
3,GCCTCACA,0.292 ± 0.0099
4,CAGGTGCG,0.454 ± 0.01
5,GTCACCTA,0.392 ± 0.017
6,AGACACCC,0.156 ± 0.041
7,TATTCGGA,-0.284 ± 0.034
8,ACTAACAA,0.152 ± 0.039
9,CAGCTGCC,-0.0128 ± 0.074
10,AAGTGCCA,0.4045 ± 0.0038
11,GATAACAA,0.27 ± 0.027
12,ACTTGTCA,0.4189 ± 0.00086
13,AGGTGGCA,0.432 ± 0.015
14,AGCGACAC,0.332 ± 0.022
15,GATCTCAA,0.0536 ± 0.028
16,AACCTCTC,-0.0774 ± 0.028
17,AAGGGTAG,-0.0117 ± 0.11
18,CGCGTCAA,0.313 ± 0.006
19,ACACTTCC,0.417 ± 0.016
20,TGCGAAAA,0.383 ± 0.038
21,CCGCGAAA,0.32 ± 0.025
22,GACACTCC,0.316 ± 0.0096
23,GCCCCTGA,-0.091 ± 0.031
24,CGTTTCCA,0.0866 ± 0.0024
25,AAAGTGTG,0.441 ± 0.0064

row,Sequence,PBM E-score of 8-mer
1,GACAATTA,0.029 ± 0.11
2,ATGGGGAG,-0.243 ± 0.051
3,GGTACCAA,-0.0861 ± 0.086
4,CGCTAACG,0.373 ± 0.0088
5,CTGTGACC,0.142 ± 0.026
6,CCTGTCAC,0.3163 ± 0.0011
7,AACTCACG,0.00507 ± 0.019
8,TTCGCCAA,0.124 ± 0.054
9,AGTTGTCA,0.393 ± 0.016
10,CCACCCTC,0.0803 ± 0.068
11,ATTCTCAA,0.138 ± 0.062
12,ACGTGGGG,-0.127 ± 0.012
13,CGCATATC,-0.0822 ± 0.013
14,AACGCATG,0.0228 ± 0.0081
15,CGATAGTA,-0.122 ± 0.091
16,GAACTCGA,0.194 ± 0.051
17,GATCACGC,0.359 ± 0.037
18,CCTCAAGA,-0.0881 ± 0.046
19,CAGATCGA,-0.12 ± 0.014
20,AATGCGTG,0.253 ± 0.028
21,GCCCCAAC,0.133 ± 0.059
22,ATGCCTGC,-0.295 ± 0.061
23,CAGGGGTC,-0.231 ± 0.086
24,CCTCGCAG,0.128 ± 0.0015
25,GGCTAACA,0.235 ± 0.024

row,Sequence,PBM E-score of 8-mer
1,ACAACACT,0.345 ± 0.0051
2,GTGAGAAA,0.441 ± 0.016
3,ACAGGTGC,0.436 ± 0.013
4,AGGTGGTG,0.34049 ± 0.00016
5,GGGTGTTA,0.463 ± 0.0026
6,AAGAGGTC,-0.128 ± 0.01
7,ATGTGACC,0.169 ± 0.046
8,AATAGCCC,-0.194 ± 0.016
9,GCAATGCC,-0.174 ± 0.032
10,CCGCTACC,0.162 ± 0.04
11,CCTCCACG,0.0268 ± 0.029
12,GGTTATAC,0.0871 ± 0.041
13,AGGCGCTA,0.41 ± 0.023
14,AACCTTAA,-0.218 ± 0.046
15,AGATATTC,-0.243 ± 0.033
16,ACACATAT,0.407 ± 0.0072
17,ACTCAAGC,-0.127 ± 0.023
18,TGCTCACA,0.3801 ± 0.0011
19,CAGCTAGG,0.101 ± 0.087
20,CTCGCTAA,0.232 ± 0.043
21,GCTGTTAC,0.0324 ± 0.031
22,CATGTGAG,0.137 ± 0.0055
23,ACTTGTGG,0.205 ± 0.00054
24,GTCTCAGA,-0.0914 ± 0.014
25,CCGACACG,0.253 ± 0.034

row,Sequence,PBM E-score of 8-mer
1,ACTCTCAC,0.285 ± 0.036
2,CAAGGTAA,-0.0662 ± 0.017
3,AACAGGTC,0.107 ± 0.0057
4,CATATCGA,-0.154 ± 0.056
5,ATCAGGTC,-0.171 ± 0.075
6,CAGGTGCC,0.388 ± 0.034
7,TGCGAGAA,0.36401 ± 0.00027
8,GGGGAGCA,-0.25 ± 0.0084
9,AGATCTTC,0.0938 ± 0.043
10,AGTTGGCC,-0.112 ± 0.0038
11,CAAGGTGG,0.311 ± 0.015
12,AACAACGT,0.00981 ± 0.00099
13,AGTTGCGA,0.3999 ± 0.00081
14,AAGGTGAG,0.445 ± 0.014
15,ATGTGAGC,0.06995 ± 0.00026
16,ACGTGCCG,0.199 ± 0.058
17,AACACTTA,0.386 ± 0.031
18,ACACTTTA,0.324 ± 0.043
19,ACGCCTCT,0.30412 ± 0.00015
20,CACCTCCC,0.389 ± 0.017
21,CATCACAA,0.204 ± 0.042
22,CCAGGTGA,0.306 ± 0.012
